# Bioassay records deposited in PubChem BioAssay by several laboratories.
# In the library only some 4.2% were active in any assay of this set; here they are far more common.
# DAX1 StAR inh – blocks DAX1 repression of SF-1 activated StAR promoter; hit rate 1.1% among 370,000; inhibition, % at 6.8 µM; AID 652010; HEK293T StAR-luciferase reporter, SF-1/DAX-1 repression relief;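 active = inhibition above the mean over all tested compounds plus 3 SD, cut at about 3.6% in these data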;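 also: 0% = DAX-1 cells with DMSO and 100% = cells lacking DAX-1 with DMSO; higher inhibition means more luminescence from relief of DAX-1 repression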
# esBAF inh – blocks esBAF chromatin remodeling in mouse ES cells | reporter increase, % at 12.5 µM | Bmi1-luciferase knock-in reporter, 24 h; 100% = twice the neutral-well signal | AID 602393 | hit rate 2% among 350,000; in the data active = activation above about 40%; inconclusive = no clear call, values can overlap the other calls;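 also: 0% = median of the plate's neutral control wells and 100% = double that signal; a rise in the Bmi1 reporter signal indicates esBAF inhibition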
# ssDAF12 agonist – activates DAF-12 receptor from parasite S. stercoralis; HEK293 ssDAF-12/GRIP1 lit1-tk-luc reporter, luminescence; % of 3 µM dafachronic acid response; activation, % at 6.8 µM; hit rate 1% among 370,000;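 active = activation above the mean over all tested compounds plus 3 SD, cut at about 0.9% in these data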;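 also: 0% = DMSO-only wells and 100% = 3 µM delta7-dafachronic acid wells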
# hcDAF12 agonist – activates DAF-12 receptor from parasite H. contortus; hit rate 1.4% among 370,000; HEK293 hcDAF-12 lit1-tk-luc reporter, luminescence; 0% DMSO, 100% Δ7-dafachronic acid; AID 652067; activation, % at 6.8 µM;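 active = activation above the mean of all tested compounds plus 3 SD, cut at about 5.5% in these data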;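 also: 100% = response to 3 µM Δ7-dafachronic acid high control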
# Wnt bcat act – activators of Wnt/beta-catenin signaling. Wnt/beta-catenin reporter cell assay, activator, plate reader. activation, % at 9.35 µM. hit rate 1.2% among 300,000; in the data active = activation above about 30%, passing the limit was not always enough; inconclusive = no clear call, values can overlap the other calls;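 also: 0% = neutral control wells and 100% = positive control wells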
# hgDAF-12 ag – agonists of H. glycines DAF-12 nuclear receptor; AID 687014; activation, % at 6.8 µM; HEK293 GAL4-hgDAF12 UAS-luciferase reporter, agonist luminescence; normalized to butyrate control; hit rate 1.8% among 370,000;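 active = activation above a cutoff set at the mean of all screened compounds plus 3 SD, cut at about 10% in these data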;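 also: 0% = DMSO wells and 100% = sodium butyrate wells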
# hgDAF12 ag – confirmation of H. glycines DAF-12 agonists | shares compounds with hgDAF-12 ag | HEK293 GAL4-hgDAF12 luciferase reporter, agonist mode; percent of butyrate response | activation, % at 6.8 µM | hit rate 80% among 3,300;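 active = mean activation over triplicate wells above the hit cutoff derived from the earlier primary screen, cut at about 11% in these data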;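 also: 0% = DMSO low control and 100% = 2 mM sodium butyrate high control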
# LXR ag 2 – LXR-beta agonism as DAF-12 counter-screen; activation, % at 6.8 µM; shares compounds with hgDAF-12 ag; AID 743051; 3,300 tested, under 10 active; HEK293 Gal4-LXR luciferase reporter, 24 h;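 active = mean activation of the triplicate above a set limit carried over from the primary screen, none filed active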
# Target sequence (P55055 whole entry, looked up, the tested form may be a part): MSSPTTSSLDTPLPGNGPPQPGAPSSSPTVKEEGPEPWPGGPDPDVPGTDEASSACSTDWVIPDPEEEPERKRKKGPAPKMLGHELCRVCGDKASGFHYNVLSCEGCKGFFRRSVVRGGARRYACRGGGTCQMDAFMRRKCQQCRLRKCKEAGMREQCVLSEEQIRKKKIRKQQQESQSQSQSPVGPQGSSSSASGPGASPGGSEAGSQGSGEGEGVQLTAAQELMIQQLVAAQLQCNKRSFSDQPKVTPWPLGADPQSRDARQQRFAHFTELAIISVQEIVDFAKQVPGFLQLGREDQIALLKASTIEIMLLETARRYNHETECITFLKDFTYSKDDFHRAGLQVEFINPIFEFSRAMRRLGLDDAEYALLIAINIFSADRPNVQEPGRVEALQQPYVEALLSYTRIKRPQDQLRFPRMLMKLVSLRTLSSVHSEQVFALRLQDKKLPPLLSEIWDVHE
# Numbers without * were called inactive; ? = inconclusive; . = not tested or not shown.
SMILES,DAX1 StAR inh,esBAF inh,ssDAF12 agonist,hcDAF12 agonist,Wnt bcat act,hgDAF-12 ag,hgDAF12 ag,LXR ag 2
Cn1c(C(=O)NCC2CCCO2)cc2c(=O)n(C)c3ccccc3c21 (stereo unspecified),-1,-5,-1,-1,17,-3,.,.
COc1cccc(C(=O)Nc2ccc3c(c2)OCO3)c1OC,1,.,1,5.8*,20,14*,14*,1
C[C@@H]1CN([C@@H](C)CO)C(=O)c2cc(NC(=O)Cc3ccccc3)ccc2O[C@@H](C)CCCCO[C@@H]1CN(C)S(=O)(=O)c1ccc(Cl)cc1,.,-2,.,.,.,.,.,.
O=C(CSc1nnc(-c2ccc(O)cc2)o1)Nc1ccccc1,2,18,0,3,34*,16*,14*,1
CC(C)(C)c1ccc(C(=O)Nc2cccnc2)cc1,2,27,1.5*,5.9*,0,16*,13*,1
CCCCSc1nc2c(cnn2-c2ccccc2)c(=O)n1N,3,.,-1,3,18,19*,14*,1
COc1cccc(-c2nnc(-c3ccc(C)o3)o2)c1,4.1*,-29,0,5,23,14*,19*,1
N/C(=N\OC(=O)COc1ccc(Cl)cc1Br)c1ccncc1,3,.,1.3*,5,45*,16*,19*,1
O=C(Nc1ccccc1F)N[C@H]1CC[C@@H](CC(=O)N2CCCCC2)O[C@H]1CO,.,-2,.,.,.,.,.,.
COc1ccc(CC(=O)N/N=C/C=C/c2ccc3c(c2)OCO3)cc1OC,0,.,-1,0,9,0,.,.
C[C@@H]1CN([C@H](C)CO)C(=O)c2cc(NS(=O)(=O)c3cccs3)ccc2O[C@@H]1CN(C)S(=O)(=O)c1ccccc1,.,-4,.,.,.,.,.,.
CCCN(C)C[C@@H]1Oc2cc(C#Cc3cccc(F)c3)ccc2S(=O)(=O)N([C@H](C)CO)C[C@@H]1C,.,-2,.,.,.,.,.,.
C[C@H]1CN([C@@H](C)CO)C(=O)c2cccc(NC(=O)Nc3cccc4ccccc34)c2O[C@H]1CN(C)Cc1ccc(-c2ccccc2)cc1,.,2,.,.,.,.,.,.
NC(=O)c1ccsc1NC(=O)COC(=O)c1ccccc1F,0,1,-1,-1,0,-2,.,.
Cc1ccc2c(c1)sc1nc(=O)n(-c3ccc(Cl)c(Cl)c3)c(=O)n12,0,3,-1,0,-2,-1,.,.
Cc1ccc(Nc2nc(C)cs2)cc1,2,20,0,4,58*,16*,14*,1
COc1ccc(C(CC(=O)Nc2nccs2)n2cccc2)cc1 (stereo unspecified),2,61*,0.9*,3,.,16*,16*,1
O=C(N/N=C\c1ccccn1)c1ccccc1O,0,.,0,0,36*,15*,3,0
O=C(Nc1ccc(Cl)cc1)c1ccc2c(c1)OCO2,3,.,0,5.6*,.,13*,20*,1
Cc1nn(Cc2c(F)c(F)c(F)c(F)c2F)c(C)c1NC(=O)c1cccc(COc2ccccc2Cl)c1,1,31,0,4,23,20*,9,0
CC(C)C#Cc1ccc2c(c1)O[C@H](CN(C)C(=O)NC(C)C)[C@H](C)CN([C@@H](C)CO)S2(=O)=O,.,-2,.,.,.,.,.,.
CCOCCn1c(SCC(=O)OCc2ccccc2)nc2c1c(=O)[nH]c(=O)n2C,3,-2,-1,4,25,13*,-1,0
CC(C)OC(=O)N(C)C[C@@H]1OCc2ccccc2-c2ccccc2C(=O)N([C@H](C)CO)C[C@@H]1C,.,4,.,.,.,.,.,.
Cc1ccc(N=Nc2c(N)nn(-c3ccccc3)c2N)cc1,1,.,0.9*,2,33*,20*,25*,1
O=C(Nc1cccnc1)c1sc2cccc(F)c2c1Cl,4.1*,?,-1,6.0*,8,17*,15*,0
SMILES,DAX1 StAR inh,esBAF inh,ssDAF12 agonist,hcDAF12 agonist,Wnt bcat act,hgDAF-12 ag,hgDAF12 ag,LXR ag 2
Cc1cc(OCC(=O)N(C)C2CCCCC2)ccc1Cl,3.6*,4,1,4,60*,17*,10,1
C=CCn1c(SCC(=O)NC(N)=O)nnc1-c1cc2c(s1)CCC(CC)C2 (stereo unspecified),-1,.,-1,0,-3,-2,.,.
Cc1cccc2nc(CSc3nc4ccccc4o3)cn12,1,.,-1,0,-2,0,.,.
Cc1ccc(C)c(-c2csc(-c3cccnc3)n2)c1,-1,6,-1,0,4,2,.,.
COc1ccccc1C(=O)N/C(=N/c1nc(C)cc(C)n1)Nc1ccccc1,1,.,0,5,2,14*,-2,0
Oc1[nH]c2ccccc2c1C1=NCCCC1,0,1,-1,-1,-1,-1,.,.
N/C(=N\O)C1COc2ccccc2O1 (stereo unspecified),-1,15,-1,1,-1,1,.,.
Cc1ccc(-c2nc3cccnc3s2)cc1NS(C)(=O)=O,3,36,0,6.4*,23,14*,7,0
C[C@@H]1CN([C@H](C)CO)C(=O)Cc2cc(NC(=O)CCN3CCOCC3)ccc2O[C@@H]1CN(C)S(=O)(=O)c1ccccc1,.,3,.,.,.,.,.,.
CCSc1nnc(-c2ccco2)n1C,1,.,1,1,.,-2,.,.
O=C(Nc1ccccc1)Nc1ccccc1Br,4.1*,.,0,5,8,19*,7,0
Cc1ccc(OCC(=O)O/N=C(\N)c2ccccn2)cc1,3.8*,46*,0,4,-3,15*,14*,0
CCOc1ccc(OCc2cccc(C(=O)N/N=C/c3cccnc3)c2)cc1,3.7*,.,0,4,16,15*,19*,1
Cn1ccs/c1=N\C(=O)Nc1cccc(Cl)c1,3,.,0,2,?,16*,11*,1
O=C(Nc1ccc2c(c1)OCCO2)c1ccc(Cl)cc1,2,-36,1,5,9,15*,15*,1
CC(C)CC#Cc1ccc2c(c1)O[C@@H](CN(C)C(=O)Nc1ccccc1)[C@@H](C)CN([C@@H](C)CO)S2(=O)=O,.,0,.,.,.,.,.,.
C[C@@H]1CN([C@H](C)CO)C(=O)c2cc(-c3cccnc3)cnc2O[C@@H]1CN(C)C(=O)c1cccc(F)c1,.,4,.,.,.,.,.,.
C[C@H]1CN([C@@H](C)CO)C(=O)c2cccc(NC(=O)C3CCCCC3)c2O[C@H]1CN(C)S(=O)(=O)c1ccc(F)cc1,.,-7,.,.,.,.,.,.
